Here are results for four compounds from PubChem BioAssay (EPA / NIEHS).

Holding throughout (conditions): mRNA level, 48 h; actives raise or lower the signal
Read-out in one experiment: MYC, MYC (gene 4609)
The experiment in a line: LTEA_HepaRG_MYC: Life Technologies and Expression Analysis (LTEA) Assay for MYC using HepaRG (AID 2283518). A digest of the protocol:
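Cells are thawed, plated and cultured 48 h, then treated for 48 h with test chemicals (eight half-log concentrations from 100 uM, 0.5% DMSO vehicle). RNA is isolated and MYC expression quantified by qRT-PCR against three housekeeping genes.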

Read-out in experiment [1]: matrix metalloproteinase-3 (MMP3), MMP3 (gene 4314)
The experiment in a line: LTEA_HepaRG_MMP3: Life Technologies and Expression Analysis (LTEA) Assay for matrix metalloproteinase-3 (MMP3) using HepaRG (AID 2283519). A digest of the protocol:
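Differentiated human HepaRG cells, plated 48 h on collagen I, were exposed in duplicate for 48 h in serum-free induction medium to eight half-log concentrations up to 100 uM in 0.5% DMSO. MMP3 mRNA was quantified by TaqMan qRT-PCR, normalised to ACTB, GAPDH and POLR2A.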

Read-out in experiment [2]: Paternally Expressed 10 (PEG10), PEG10 (gene 23089)
The experiment in a line: LTEA_HepaRG_PEG10: Life Technologies and Expression Analysis (LTEA) Assay for Paternally Expressed 10 (PEG10) using HepaRG (AID 2283520). A digest of the protocol:
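HepaRG, 48 h post-plating → serum-free induction medium → 48 h chemical exposure (duplicate, 8-pt, max 100 uM, half-log, 0.5% DMSO) → lysis in RLT → TaqMan qRT-PCR for PEG10, ACTB/GAPDH/POLR2A normalisation.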

Read-out in experiment [3]: Protein phosphatase 2A (PPP2R4), PTPA (gene 5524)
Put plainly: LTEA_HepaRG_PPP2R4: Life Technologies and Expression Analysis (LTEA) Assay for Protein phosphatase 2A (PPP2R4) using HepaRG (AID 2283522). A digest of the protocol:
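Readout is PPP2R4 transcript level by microfluidic qRT-PCR after 48 h chemical treatment of human HepaRG liver cells. Concentrations spanned 100 uM downward in half-log steps; gain or loss of signal was fitted relative to DMSO.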

Read-out in experiment [4]: Phosphatase and tensin (PTEN), PTEN (gene 5728)
Put plainly: LTEA_HepaRG_PTEN: Life Technologies and Expression Analysis (LTEA) Assay for Phosphatase and tensin (PTEN) using HepaRG (AID 2283523). A digest of the protocol:
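Differentiated human HepaRG cells, plated 48 h then switched to serum-free induction medium, were exposed in duplicate for 48 h to eight half-log concentrations up to 100 uM in 0.5% DMSO. PTEN mRNA measured by TaqMan qRT-PCR, normalized to ACTB/GAPDH/POLR2A, bidirectional fit versus DMSO.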

Read-out in experiment [5]: solute carrier (SLC22A1), SLC22A1 (gene 6580)
The experiment in a line: LTEA_HepaRG_SLC22A1: Life Technologies and Expression Analysis (LTEA) Assay for solute carrier (SLC22A1) using HepaRG (AID 2283524). An outline of the steps:
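Human HepaRG cells were plated 48 h, switched to serum-free induction medium, then exposed in duplicate for 48 h to 8-point half-log series from 100 uM in 0.5% DMSO. SLC22A1 mRNA measured by qRT-PCR, normalized to ACTB/GAPDH/POLR2A, fitted bidirectionally versus DMSO.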

Read-out in experiment [6]: Pyruvate Dehydrogenase Kinase 4 (PDK4), PDK4 (gene 5166)
Put plainly: LTEA_HepaRG_PDK4: Life Technologies and Expression Analysis (LTEA) Assay for Pyruvate Dehydrogenase Kinase 4 (PDK4) using HepaRG (AID 2283525). An outline of the steps:
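Differentiated human HepaRG cells, pre-cultured 48 h, were exposed in duplicate for 48 h in serum-free induction medium to eight half-log concentrations up to 100 uM in 0.5% DMSO. PDK4 mRNA was quantified by qRT-PCR, normalized to ACTB, GAPDH and POLR2A, bidirectional fitting versus DMSO.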

Read-out in experiment [7]: NAD(P)H dehydrogenase [quinone] 1 (NQO1), NQO1 (gene 1728)
The experiment in a line: LTEA_HepaRG_NQO1: Life Technologies and Expression Analysis (LTEA) Assay for NAD(P)H dehydrogenase [quinone] 1 (NQO1) using HepaRG (AID 2283526). An outline of the steps:
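HepaRG, 48 h post-plating → serum-free induction medium → test chemical 48 h (duplicate, 100 uM top, half-log x8, 0.5% DMSO) → RNA isolation → qRT-PCR, ACTB/GAPDH/POLR2A normalization; bidirectional curve fit vs DMSO baseline.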

Read-out in experiment [8]: Nuclear factor erythroid 2-related factor 2 (Homo sapiens) (UniProt Q16236)
The experiment in a line: LTEA_HepaRG_NFE2L2: Life Technologies and Expression Analysis (LTEA) Assay for Nuclear factor erythroid 2-related factor 2 (NFE2L2) Transcription Factor using HepaRG (AID 2283527). An outline of the steps:
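Differentiated human HepaRG cells in serum-free induction medium were exposed for 48 h to eight concentrations (top 100 uM, half-log dilutions, 0.5% DMSO), in duplicate. NFE2L2 mRNA was quantified by TaqMan qRT-PCR, normalized to ACTB, GAPDH and POLR2A, with bidirectional fitting versus DMSO.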

Read-out in experiment [9]: succinate dehydrogenase complex iron sulfur subunit B (SDHB), SDHB (gene 6390)
The experiment in a line: LTEA_HepaRG_SDHB: Life Technologies and Expression Analysis (LTEA) Assay for succinate dehydrogenase complex iron sulfur subunit B (SDHB) using HepaRG (AID 2283528). A digest of the protocol:
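SDHB transcript level read by TaqMan qRT-PCR, housekeeping-normalised (ACTB, GAPDH, POLR2A), after 48 h chemical treatment of plated HepaRG cells; eight concentrations top 100 uM, half-log steps, 0.5% DMSO, duplicates; fitted both directions against DMSO.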

Read-out in experiment [10]: Signal transducer and activator of transcription 3 (Homo sapiens) (UniProt P40763)
The experiment in a line: LTEA_HepaRG_STAT3: Life Technologies and Expression Analysis (LTEA) Assay for Signal transducer and activator of transcription (STAT3) using HepaRG (AID 2283529). A digest of the protocol: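 Differentiated human HepaRG cells in serum-free induction medium were exposed in duplicate for 48 h to eight half-log concentrations up to 100 uM in 0.5% DMSO. STAT3 mRNA was quantified by TaqMan qRT-PCR, normalized to ACTB, GAPDH and POLR2A, and fitted bidirectionally against DMSO.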

Read-out in experiment [11]: solute carrier (SLCO1B1), SLCO1B1 (gene 10599)
The experiment in a line: LTEA_HepaRG_SLCO1B1: Life Technologies and Expression Analysis (LTEA) Assay for solute carrier (SLCO1B1) using HepaRG (AID 2283530). An outline of the steps:
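Gain or loss of SLCO1B1 mRNA is fitted against the 0.5% DMSO vehicle in human HepaRG liver cells treated 48 h at up to 100 uM in half-log steps. Expression comes from qRT-PCR normalized to endogenous controls.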

Read-out in experiment [12]: sulfotransferase 2A1 (SULT2A1), SULT2A1 (gene 6822)
Put plainly: LTEA_HepaRG_SULT2A1: Life Technologies and Expression Analysis (LTEA) Assay for sulfotransferase 2A1 (SULT2A1) using HepaRG (AID 2283531). A digest of the protocol:
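Cells were plated and cultured 48 h, switched to serum-free induction medium, then dosed in duplicate for 48 h (8 concentrations, max 100 uM). RNA was isolated and SULT2A1 expression measured by qRT-PCR; gain or loss of signal fitted relative to DMSO.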

Read-out in experiment [13]: Transforming Growth Factor (TGFA), TGFA (gene 7039)
The experiment in a line: LTEA_HepaRG_TGFA: Life Technologies and Expression Analysis (LTEA) Assay for Transforming Growth Factor (TGFA) using HepaRG (AID 2283532). An outline of the steps: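 Differentiated human HepaRG cells, plated 48 h then switched to serum-free induction medium, were exposed in duplicate for 48 h to 8-point half-log series from 100 uM in 0.5% DMSO. TGFA mRNA measured by qRT-PCR, normalized to ACTB/GAPDH/POLR2A, bidirectional fit versus DMSO.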

Read-out in experiment [14]: Transforming Growth Factor (TGFB1), TGFB1 (gene 7040)
Put plainly: LTEA_HepaRG_TGFB1: Life Technologies and Expression Analysis (LTEA) Assay for Transforming Growth Factor (TGFB1) Transporter using HepaRG (AID 2283533). A digest of the protocol: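 Expression change of TGFB1 in human HepaRG cells is measured after a 48 h chemical exposure, up to 100 uM in 0.5% DMSO vehicle. Curves are fitted in both directions relative to the DMSO baseline.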

Read-out in the next experiment: TIMP1, TIMP1 (gene 7076)
The experiment in a line: LTEA_HepaRG_TIMP1: Life Technologies and Expression Analysis (LTEA) Assay for TIMP1 using HepaRG (AID 2283534). A digest of the protocol:
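We dosed human liver HepaRG cultures for 48 hours with up to 100 uM test chemical and measured TIMP1 expression by qRT-PCR. Activity in either direction is fitted relative to the 0.5% DMSO vehicle.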

Read-out in experiment [15]: Tumor necrosis factor receptor 1 (TNFRSF1A), TNFRSF1A (gene 7132)
Put plainly: LTEA_HepaRG_TNFRSF1A: Life Technologies and Expression Analysis (LTEA) Assay for Tumor necrosis factor receptor 1 (TNFRSF1A) using HepaRG (AID 2283535). A digest of the protocol:
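Expression of TNFRSF1A in human HepaRG liver cells was measured by qRT-PCR 48 h after chemical dosing (maximum 100 uM). Bidirectional curve fitting used 0.5% DMSO as baseline.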

Read-out in experiment [16]: Thyroid Hormone Responsive (THRSP), THRSP (gene 7069)
The experiment in a line: LTEA_HepaRG_THRSP: Life Technologies and Expression Analysis (LTEA) Assay for Thyroid Hormone Responsive (THRSP) using HepaRG (AID 2283536). An outline of the steps:
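Differentiated human HepaRG cells were exposed in duplicate for 48 h in serum-free induction medium to eight concentrations (top 100 uM, half-log steps, 0.5% DMSO). Expression was quantified by TaqMan qRT-PCR, normalized to ACTB, GAPDH and POLR2A, with bidirectional fitting against DMSO.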

Read-out in experiment [17]: Cellular tumor antigen p53 (Homo sapiens) (UniProt P04637)
The experiment in a line: LTEA_HepaRG_TP53: Life Technologies and Expression Analysis (LTEA) Assay for Tumor Protein P53 (TP53) using HepaRG (AID 2283537). A digest of the protocol: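 TP53 transcript measured by qRT-PCR, normalized to three housekeeping genes, after 48 h treatment of human HepaRG cultures with chemicals from 100 uM downward in half-log steps (0.5% DMSO vehicle, serum-free induction medium). Up- or down-regulation fitted against DMSO.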

The source made the active and inactive calls. Rule for the calls: active = hit-call score of the fitted dose curve at least 0.9, where 1 is the maximum; inactive = score below 0.9.

Cellular tumor antigen p53 (Homo sapiens), sequence (P04637 whole entry, looked up): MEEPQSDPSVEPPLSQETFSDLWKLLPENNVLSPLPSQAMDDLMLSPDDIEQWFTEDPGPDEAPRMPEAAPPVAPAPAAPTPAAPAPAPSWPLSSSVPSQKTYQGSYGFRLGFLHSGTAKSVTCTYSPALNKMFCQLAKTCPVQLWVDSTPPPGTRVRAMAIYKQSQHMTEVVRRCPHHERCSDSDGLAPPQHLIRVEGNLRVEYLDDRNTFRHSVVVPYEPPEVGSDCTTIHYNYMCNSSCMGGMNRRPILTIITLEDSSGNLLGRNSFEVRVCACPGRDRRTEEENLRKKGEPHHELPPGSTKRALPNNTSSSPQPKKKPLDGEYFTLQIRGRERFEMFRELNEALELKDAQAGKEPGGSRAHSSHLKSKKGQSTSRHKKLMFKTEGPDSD
Signal transducer and activator of transcription 3 (Homo sapiens), sequence (P40763 whole entry, looked up): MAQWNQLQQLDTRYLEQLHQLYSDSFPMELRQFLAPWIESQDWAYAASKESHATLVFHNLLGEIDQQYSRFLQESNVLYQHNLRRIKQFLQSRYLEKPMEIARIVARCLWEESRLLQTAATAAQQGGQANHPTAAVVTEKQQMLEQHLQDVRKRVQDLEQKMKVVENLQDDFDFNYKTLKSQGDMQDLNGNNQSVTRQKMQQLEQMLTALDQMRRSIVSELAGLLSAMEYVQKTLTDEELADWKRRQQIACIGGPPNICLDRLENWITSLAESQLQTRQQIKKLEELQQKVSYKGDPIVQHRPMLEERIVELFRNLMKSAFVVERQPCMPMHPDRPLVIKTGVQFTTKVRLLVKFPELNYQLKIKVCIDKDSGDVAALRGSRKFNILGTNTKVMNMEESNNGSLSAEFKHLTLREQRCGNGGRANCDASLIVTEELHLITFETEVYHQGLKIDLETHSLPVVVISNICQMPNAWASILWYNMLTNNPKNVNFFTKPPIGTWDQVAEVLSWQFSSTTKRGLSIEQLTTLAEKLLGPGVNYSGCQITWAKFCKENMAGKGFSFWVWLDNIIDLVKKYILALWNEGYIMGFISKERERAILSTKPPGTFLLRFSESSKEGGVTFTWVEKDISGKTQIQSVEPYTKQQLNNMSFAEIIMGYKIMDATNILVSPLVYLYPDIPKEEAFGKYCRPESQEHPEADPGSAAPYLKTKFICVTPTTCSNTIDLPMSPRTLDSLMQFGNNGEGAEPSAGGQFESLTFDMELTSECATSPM
Nuclear factor erythroid 2-related factor 2 (Homo sapiens), sequence (Q16236 whole entry, looked up): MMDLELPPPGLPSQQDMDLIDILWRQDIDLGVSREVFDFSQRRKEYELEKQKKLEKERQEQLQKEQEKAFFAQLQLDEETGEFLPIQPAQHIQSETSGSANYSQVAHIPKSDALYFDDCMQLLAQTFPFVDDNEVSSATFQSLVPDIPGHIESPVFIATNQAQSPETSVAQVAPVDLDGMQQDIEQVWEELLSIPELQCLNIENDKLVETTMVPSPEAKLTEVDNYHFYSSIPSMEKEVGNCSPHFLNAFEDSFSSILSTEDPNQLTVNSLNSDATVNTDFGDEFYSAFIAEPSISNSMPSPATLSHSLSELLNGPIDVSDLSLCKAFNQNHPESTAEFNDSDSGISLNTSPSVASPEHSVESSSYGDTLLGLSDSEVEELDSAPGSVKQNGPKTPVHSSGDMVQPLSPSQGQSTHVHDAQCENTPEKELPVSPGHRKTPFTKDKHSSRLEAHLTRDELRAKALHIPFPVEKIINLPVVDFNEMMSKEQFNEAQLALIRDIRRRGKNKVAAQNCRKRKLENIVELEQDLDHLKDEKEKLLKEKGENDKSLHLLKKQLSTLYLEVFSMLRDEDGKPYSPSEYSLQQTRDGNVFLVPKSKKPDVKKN

As for `CC(C)(C)c1ccccc1`, the outcome with MYC, MYC (gene 4609) is “inactive”; in experiment [1] it was “inactive”; in experiment [2], “inactive”; in experiment [3], “inactive”; in experiment [4], “inactive”; in [5] it was “inactive”. Moreover, the call in [6], in experiment [7], in [8], in [9], in [10] and in experiment [11] was inactive. In addition, the outcome was “inactive” in experiment [12]; “inactive” in experiment [13]; “inactive” in experiment [14]; “inactive” with TIMP1, TIMP1 (gene 7076); “inactive” in [15]; “inactive” in experiment [16]. In [17], the call was inactive.
Regarding `CN(C)C(=O)NC1(c2ccccc2)CCN(CC[C@@]2(c3ccc(F)c(F)c3)CN(C(=O)c3ccccc3)CCO2)CC1`, the outcome with MYC, MYC (gene 4609) was “inactive”; in experiment [1] it was “inactive”; in experiment [3], “inactive”; in experiment [4], “inactive”; in experiment [7], “inactive”; in [8], “inactive”. For the same compound, the outcome in experiment [9] is “inactive”; in [10], “inactive”; in experiment [11], “inactive”; in experiment [13], “inactive”; in experiment [14] it was “inactive”; with TIMP1, TIMP1 (gene 7076) it was “inactive”. The compound was classed as inactive in experiment [15] and in experiment [17]. For the same compound, the AC50 in experiment [2] is 1.35 µM (active); in experiment [5] it was 9.33 µM (active); in [6], 21.1 µM (active); in experiment [12], 25.3 µM (active); in [16] it was 29.7 µM (active).
In the case of `O=Cc1ccccc1C=O`, the outcome with MYC, MYC (gene 4609) was “inactive”; in experiment [1], “inactive”; in [2], “inactive”; in experiment [3], “inactive”; in [4] it was “inactive”; in experiment [5], “inactive”. Also, the compound was called inactive in [6], in experiment [7], in experiment [8], in experiment [9], in [10] and in experiment [11]. The call in experiment [12], in experiment [13], in experiment [14], in experiment [15] and in [16] was inactive.
Take `CCCC[C@H]1CN(CC2CCOCC2)C(=O)OC12CCN(C1(C)CCN(C(=O)c3c(C)ncnc3C)CC1)CC2`: the outcome was “inactive” in the experiment with MYC, MYC (gene 4609); “inactive” in [1]; “inactive” in experiment [2]; “inactive” in experiment [3]; “inactive” in [4]; “inactive” in experiment [5]. Moreover, the compound was called inactive in experiment [6], in [7], in experiment [8], in experiment [9], in experiment [10] and in [11]. In addition, the call in [12], in experiment [13], in [14], in [15], in experiment [16] and in experiment [17] was inactive.
